Assay results: the supplement of paper PMC10849652
Of roughly 8,800 targets only a part is listed; those with a hit were picked by preference. About 0.5% of all pairs of compound and target were hits. Unmarked numbers belong to inactive results.

What follows are targets tested with C1=CC2=NC=CN=C2C=C1/C=C/3\C(=O)NC(=O)S3 (assay: log2 fold change, soluble protein after heating vs DMSO (PISA); higher = thermal stabilisation; K562 lysate, 10 uM; active = over 0.2 and 3.5 SD of the protein, either way, in both replicates (recomputed)).
Outline: (§1)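 Dounce homogenisation of K562 pellets in PBS pH 7.4 with 1 mM MgCl2 produced a crude extract, used at 1 mg/mL protein. Exposure to 10 μM compound lasted 30 min, and aliquots were then heated for 3 min across 48°C-58°C, pooled and brought to 0.5% NP-40 at 4°C. The supernatant after 21,000xg for 90 min was quantified by TMTpro 16plex LC-MS/MS with channel sums equalised. Duplicate values are given as log-two fold change in thermal stability relative to solvent controls.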

Sequence of UniProt P67936 (P67936 whole entry, looked up): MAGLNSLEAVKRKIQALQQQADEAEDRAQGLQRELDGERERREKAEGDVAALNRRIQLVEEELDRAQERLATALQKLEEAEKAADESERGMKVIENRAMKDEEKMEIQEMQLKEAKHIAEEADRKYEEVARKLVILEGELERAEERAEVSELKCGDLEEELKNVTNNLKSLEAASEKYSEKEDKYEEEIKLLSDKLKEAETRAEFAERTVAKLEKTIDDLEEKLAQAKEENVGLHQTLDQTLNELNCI
Sequence of UniProt Q14CS0 (Q14CS0 whole entry, looked up): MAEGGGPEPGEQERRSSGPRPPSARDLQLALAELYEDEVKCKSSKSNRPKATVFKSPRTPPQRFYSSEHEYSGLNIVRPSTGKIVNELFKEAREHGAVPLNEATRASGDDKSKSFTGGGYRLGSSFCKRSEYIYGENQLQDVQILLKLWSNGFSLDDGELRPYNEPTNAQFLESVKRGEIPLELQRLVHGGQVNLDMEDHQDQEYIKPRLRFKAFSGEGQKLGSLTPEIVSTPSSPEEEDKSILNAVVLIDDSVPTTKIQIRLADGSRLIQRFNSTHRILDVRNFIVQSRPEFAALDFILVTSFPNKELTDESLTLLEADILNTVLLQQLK
Sequence of UniProt Q9NZ01 (Q9NZ01 whole entry, looked up): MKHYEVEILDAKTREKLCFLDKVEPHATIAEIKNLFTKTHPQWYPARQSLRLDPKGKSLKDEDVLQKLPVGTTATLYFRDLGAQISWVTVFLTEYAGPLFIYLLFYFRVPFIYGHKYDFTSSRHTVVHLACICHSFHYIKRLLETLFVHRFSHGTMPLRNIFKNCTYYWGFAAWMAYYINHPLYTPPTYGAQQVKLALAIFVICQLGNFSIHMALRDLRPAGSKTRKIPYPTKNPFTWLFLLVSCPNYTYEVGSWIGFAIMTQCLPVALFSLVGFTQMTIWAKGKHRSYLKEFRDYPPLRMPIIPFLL
Sequence of UniProt P33981 (P33981 whole entry, looked up): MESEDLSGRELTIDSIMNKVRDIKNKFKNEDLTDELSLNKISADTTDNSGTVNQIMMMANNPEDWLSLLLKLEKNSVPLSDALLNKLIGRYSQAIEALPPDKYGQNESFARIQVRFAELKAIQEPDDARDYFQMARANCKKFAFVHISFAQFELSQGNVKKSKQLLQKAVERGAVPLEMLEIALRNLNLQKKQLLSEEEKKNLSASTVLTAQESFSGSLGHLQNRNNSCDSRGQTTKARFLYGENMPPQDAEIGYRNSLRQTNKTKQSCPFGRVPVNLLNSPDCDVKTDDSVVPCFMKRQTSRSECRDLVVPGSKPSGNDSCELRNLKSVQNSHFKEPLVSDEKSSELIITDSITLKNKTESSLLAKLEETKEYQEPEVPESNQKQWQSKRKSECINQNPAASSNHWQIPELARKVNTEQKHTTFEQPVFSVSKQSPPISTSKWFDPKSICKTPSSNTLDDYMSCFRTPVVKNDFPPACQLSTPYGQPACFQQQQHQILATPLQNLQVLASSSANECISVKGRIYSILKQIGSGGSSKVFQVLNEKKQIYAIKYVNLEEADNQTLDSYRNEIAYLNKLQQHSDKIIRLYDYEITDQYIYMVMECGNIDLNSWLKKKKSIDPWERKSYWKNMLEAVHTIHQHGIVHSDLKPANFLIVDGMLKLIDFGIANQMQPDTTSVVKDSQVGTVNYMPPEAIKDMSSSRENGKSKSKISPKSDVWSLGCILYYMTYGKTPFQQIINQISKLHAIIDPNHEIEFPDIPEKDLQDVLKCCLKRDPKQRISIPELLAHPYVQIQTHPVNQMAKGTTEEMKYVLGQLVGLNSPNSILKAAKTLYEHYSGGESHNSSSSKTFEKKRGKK
Sequence of UniProt Q9UPN9 (Q9UPN9 whole entry, looked up): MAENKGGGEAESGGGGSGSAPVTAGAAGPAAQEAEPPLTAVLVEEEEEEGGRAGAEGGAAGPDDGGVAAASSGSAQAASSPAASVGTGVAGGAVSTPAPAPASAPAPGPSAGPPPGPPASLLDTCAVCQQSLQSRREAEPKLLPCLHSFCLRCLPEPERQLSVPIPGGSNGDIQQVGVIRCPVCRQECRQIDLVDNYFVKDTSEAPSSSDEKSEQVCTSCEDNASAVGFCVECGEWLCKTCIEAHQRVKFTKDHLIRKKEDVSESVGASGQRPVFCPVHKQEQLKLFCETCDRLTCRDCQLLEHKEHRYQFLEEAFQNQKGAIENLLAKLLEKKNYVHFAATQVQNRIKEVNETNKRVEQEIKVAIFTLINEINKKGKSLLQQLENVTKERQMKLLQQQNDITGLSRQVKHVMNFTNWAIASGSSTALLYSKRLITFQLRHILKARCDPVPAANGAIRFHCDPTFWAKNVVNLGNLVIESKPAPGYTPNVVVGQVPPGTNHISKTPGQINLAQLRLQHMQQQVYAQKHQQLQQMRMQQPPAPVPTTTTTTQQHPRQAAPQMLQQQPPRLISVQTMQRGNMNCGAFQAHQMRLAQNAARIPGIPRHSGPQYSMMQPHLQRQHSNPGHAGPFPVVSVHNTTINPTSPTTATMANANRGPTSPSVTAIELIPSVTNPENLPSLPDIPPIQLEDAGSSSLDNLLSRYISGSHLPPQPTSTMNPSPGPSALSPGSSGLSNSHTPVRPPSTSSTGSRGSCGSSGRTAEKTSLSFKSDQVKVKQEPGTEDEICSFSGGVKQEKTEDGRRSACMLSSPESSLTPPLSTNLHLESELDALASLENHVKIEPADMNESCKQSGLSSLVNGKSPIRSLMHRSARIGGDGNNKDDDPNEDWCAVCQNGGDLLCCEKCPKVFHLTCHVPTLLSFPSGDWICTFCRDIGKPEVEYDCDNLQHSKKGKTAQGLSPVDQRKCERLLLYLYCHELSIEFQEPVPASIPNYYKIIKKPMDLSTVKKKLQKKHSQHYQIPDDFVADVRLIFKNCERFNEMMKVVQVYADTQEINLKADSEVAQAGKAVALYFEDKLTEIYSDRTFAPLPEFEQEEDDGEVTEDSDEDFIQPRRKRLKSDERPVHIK
Sequence of UniProt P17480 (P17480 whole entry, looked up): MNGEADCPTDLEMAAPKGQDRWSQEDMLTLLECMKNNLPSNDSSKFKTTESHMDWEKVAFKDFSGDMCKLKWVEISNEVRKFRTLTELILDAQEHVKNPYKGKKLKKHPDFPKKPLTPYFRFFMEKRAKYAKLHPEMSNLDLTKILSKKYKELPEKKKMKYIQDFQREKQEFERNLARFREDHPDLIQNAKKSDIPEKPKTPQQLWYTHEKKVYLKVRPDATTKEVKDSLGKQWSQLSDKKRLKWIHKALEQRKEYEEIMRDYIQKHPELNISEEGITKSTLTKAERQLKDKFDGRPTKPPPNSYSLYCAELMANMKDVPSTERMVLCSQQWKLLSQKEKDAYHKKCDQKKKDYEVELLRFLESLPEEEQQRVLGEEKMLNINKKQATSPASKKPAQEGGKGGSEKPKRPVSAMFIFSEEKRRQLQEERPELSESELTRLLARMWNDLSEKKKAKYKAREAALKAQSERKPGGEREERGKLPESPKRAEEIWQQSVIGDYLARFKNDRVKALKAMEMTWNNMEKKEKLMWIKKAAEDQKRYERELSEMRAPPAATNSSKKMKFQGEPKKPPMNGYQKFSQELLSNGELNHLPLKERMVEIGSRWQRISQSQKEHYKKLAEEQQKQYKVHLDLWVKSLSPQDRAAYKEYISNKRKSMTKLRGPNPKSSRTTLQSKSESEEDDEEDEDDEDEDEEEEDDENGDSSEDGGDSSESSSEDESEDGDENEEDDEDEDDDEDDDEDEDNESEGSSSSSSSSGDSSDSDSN
Sequence of UniProt Q9UHD2 (Q9UHD2 whole entry, looked up): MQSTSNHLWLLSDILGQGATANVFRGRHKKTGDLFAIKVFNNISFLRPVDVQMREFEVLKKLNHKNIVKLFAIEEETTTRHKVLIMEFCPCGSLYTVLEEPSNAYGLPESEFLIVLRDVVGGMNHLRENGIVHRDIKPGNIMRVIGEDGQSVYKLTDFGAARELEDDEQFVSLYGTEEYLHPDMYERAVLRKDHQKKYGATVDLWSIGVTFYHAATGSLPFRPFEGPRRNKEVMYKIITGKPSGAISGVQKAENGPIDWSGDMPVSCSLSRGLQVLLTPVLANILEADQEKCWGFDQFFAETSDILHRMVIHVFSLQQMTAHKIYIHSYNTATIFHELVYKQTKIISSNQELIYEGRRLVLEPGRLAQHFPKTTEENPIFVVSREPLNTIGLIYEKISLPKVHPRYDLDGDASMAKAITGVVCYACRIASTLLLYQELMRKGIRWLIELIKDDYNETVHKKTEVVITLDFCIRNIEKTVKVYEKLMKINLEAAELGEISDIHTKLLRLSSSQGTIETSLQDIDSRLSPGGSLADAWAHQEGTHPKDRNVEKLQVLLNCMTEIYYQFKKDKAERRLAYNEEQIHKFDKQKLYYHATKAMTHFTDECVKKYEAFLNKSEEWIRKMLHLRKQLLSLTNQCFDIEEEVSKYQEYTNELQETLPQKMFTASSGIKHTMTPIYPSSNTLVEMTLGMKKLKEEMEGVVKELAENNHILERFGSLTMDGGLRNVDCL
Sequence of UniProt O43399 (O43399 whole entry, looked up): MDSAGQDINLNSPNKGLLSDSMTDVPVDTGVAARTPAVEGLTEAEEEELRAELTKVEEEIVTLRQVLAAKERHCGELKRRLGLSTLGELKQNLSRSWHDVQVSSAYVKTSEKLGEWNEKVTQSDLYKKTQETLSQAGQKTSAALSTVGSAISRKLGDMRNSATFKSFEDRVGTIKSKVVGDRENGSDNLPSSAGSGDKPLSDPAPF
Sequence of UniProt Q96DX7 (Q96DX7 whole entry, looked up): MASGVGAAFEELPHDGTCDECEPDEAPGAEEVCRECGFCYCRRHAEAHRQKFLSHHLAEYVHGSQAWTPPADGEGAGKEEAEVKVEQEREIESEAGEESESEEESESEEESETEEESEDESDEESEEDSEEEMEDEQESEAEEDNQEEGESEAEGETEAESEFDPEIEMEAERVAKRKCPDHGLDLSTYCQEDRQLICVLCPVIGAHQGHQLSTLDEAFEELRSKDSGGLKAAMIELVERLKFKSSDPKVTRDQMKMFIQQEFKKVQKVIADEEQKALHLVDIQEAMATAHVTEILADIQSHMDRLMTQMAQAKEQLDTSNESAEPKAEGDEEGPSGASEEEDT

UBXN2B (UniProt Q14CS0) and TRAF2 isoform 2 (UniProt Q12933) are within 0.2 log units of each other in log2 fold change: -0.01 for the first, -0.016 for the second.

TMOD1 (UniProt P28289) and TPD52L2 isoform 7 (UniProt O43399) are within 0.2 log units of each other in log2 fold change: -0.001 for the first, 0 for the second.

TMEM199 (UniProt Q8N511) and TBCE (UniProt Q15813) are within 0.2 log units of each other in log2 fold change: 0.018 for the first, 0.014 for the second.

TDRD3 isoform 3 (UniProt Q9H7E2) and TRIM33 (UniProt H0Y612) are within 0.2 log units of each other in log2 fold change: 0.005 for the first, -0.071 for the second.

TGOLN2 isoform 7 (UniProt O43493) and TBL3 (UniProt Q12788) are within 0.2 log units of each other in log2 fold change: -0.036 for the first, 0.012 for the second.

TECR (UniProt Q9NZ01) and TTK (UniProt P33981) are within 0.2 log units of each other in log2 fold change: 0.083 for the first, 0.004 for the second.

TBL2 (UniProt Q9Y4P3) and TPP2 (UniProt P29144) are within 0.2 log units of each other in log2 fold change: -0.023 for the first, 0.006 for the second.

UBAP2 (UniProt Q5T6F2) and TMEM14C (UniProt Q9P0S9) are within 0.2 log units of each other in log2 fold change: 0.022 for the first, -0.039 for the second.

TPM4 (UniProt P67936) and TBK1 (UniProt Q9UHD2) are within 0.2 log units of each other in log2 fold change: -0.012 for the first, -0.067 for the second.

TMPO (UniProt P42166) and TFPI (UniProt P10646) are within 0.2 log units of each other in log2 fold change: -0.03 for the first, -0.141 for the second.

TRIM11 (UniProt Q96F44) and TRIM25 (UniProt Q14258) are within 0.2 log units of each other in log2 fold change: 0.012 for the first, -0.028 for the second.

TRAPPC12 (UniProt Q8WVT3) and TSPAN13 (UniProt O95857) are within 0.2 log units of each other in log2 fold change: -0.018 for the first, -0.002 for the second.

TLK2 isoform 2 (UniProt Q86UE8) and TDRKH (UniProt Q9Y2W6) are within 0.2 log units of each other in log2 fold change: 0.014 for the first, -0.065 for the second.

TRIM33 isoform 2 (UniProt Q9UPN9) and UBR4 (UniProt Q5T4S7) are within 0.2 log units of each other in log2 fold change: -0.002 for the first, -0.006 for the second.

TRIM44 (UniProt Q96DX7) and TMEM87A (UniProt Q8NBN3) are within 0.2 log units of each other in log2 fold change: 0.057 for the first, -0.02 for the second.

UBAP2L isoform 5 (UniProt Q14157) and UBTF (UniProt P17480) are within 0.2 log units of each other in log2 fold change: 0.027 for the first, -0.009 for the second.

TRIM56 (UniProt Q9BRZ2) and TRNAU1AP (UniProt Q9NX07) are within 0.2 log units of each other in log2 fold change: 0.141 for the first, 0.038 for the second.

TLE3 isoform 4 (UniProt Q04726) and TPM4 isoform 2 (UniProt P67936) are within 0.2 log units of each other in log2 fold change: 0 for the first, 0.002 for the second.

TTF2 (UniProt Q9UNY4) and TUBB6 (UniProt K7ES63) are within 0.2 log units of each other in log2 fold change: -0.026 for the first, -0.01 for the second.

TTI1 (UniProt O43156) gave a log2 fold change of -0.012.

What follows are targets tested with C1=CC=C(C=C1)C2=NC(=C(N2)C3=CC=NC=C3)C4=CC(=C(C=C4)Cl)O in the same assay as above.
Outline: as §1

UBXN2B (UniProt Q14CS0) and TRAF2 isoform 2 (UniProt Q12933) are within 0.2 log units of each other in log2 fold change: -0.062 for the first, -0.01 for the second.

TMOD1 (UniProt P28289) and TPD52L2 isoform 7 (UniProt O43399) are within 0.2 log units of each other in log2 fold change: 0.003 for the first, 0.017 for the second.

TMEM199 (UniProt Q8N511) and TBCE (UniProt Q15813) are within 0.2 log units of each other in log2 fold change: -0.013 for the first, 0.001 for the second.

Going from TDRD3 isoform 3 (UniProt Q9H7E2) to TRIM33 (UniProt H0Y612), the log2 fold change falls from 0.257 to -0.01.

TGOLN2 isoform 7 (UniProt O43493) and TBL3 (UniProt Q12788) are within 0.2 log units of each other in log2 fold change: -0.021 for the first, 0.017 for the second.

TECR (UniProt Q9NZ01) and TTK (UniProt P33981) are within 0.2 log units of each other in log2 fold change: -0.013 for the first, 0.039 for the second.

TBL2 (UniProt Q9Y4P3) and TPP2 (UniProt P29144) are within 0.2 log units of each other in log2 fold change: 0.038 for the first, 0 for the second.

UBAP2 (UniProt Q5T6F2) and TMEM14C (UniProt Q9P0S9) are within 0.2 log units of each other in log2 fold change: -0.159 for the first, 0.022 for the second.

TPM4 (UniProt P67936) and TBK1 (UniProt Q9UHD2) are within 0.2 log units of each other in log2 fold change: 0.001 for the first, 0.023 for the second.

TMPO (UniProt P42166) and TFPI (UniProt P10646) are within 0.2 log units of each other in log2 fold change: -0.024 for the first, -0.02 for the second.

TRIM11 (UniProt Q96F44) and TRIM25 (UniProt Q14258) are within 0.2 log units of each other in log2 fold change: -0.018 for the first, 0.032 for the second.

TRAPPC12 (UniProt Q8WVT3) and TSPAN13 (UniProt O95857) are within 0.2 log units of each other in log2 fold change: -0.005 for the first, 0.008 for the second.

TLK2 isoform 2 (UniProt Q86UE8) and TDRKH (UniProt Q9Y2W6) are within 0.2 log units of each other in log2 fold change: 0.001 for the first, 0.02 for the second.

TRIM33 isoform 2 (UniProt Q9UPN9) and UBR4 (UniProt Q5T4S7) are within 0.2 log units of each other in log2 fold change: 0.003 for the first, 0.008 for the second.

TRIM44 (UniProt Q96DX7) and TMEM87A (UniProt Q8NBN3) are within 0.2 log units of each other in log2 fold change: -0.013 for the first, -0.02 for the second.

UBAP2L isoform 5 (UniProt Q14157) and UBTF (UniProt P17480) are within 0.2 log units of each other in log2 fold change: -0.184 for the first, 0.002 for the second.

TRIM56 (UniProt Q9BRZ2) and TRNAU1AP (UniProt Q9NX07) are within 0.2 log units of each other in log2 fold change: -0.013 for the first, -0.028 for the second.

TLE3 isoform 4 (UniProt Q04726) and TPM4 isoform 2 (UniProt P67936) are within 0.2 log units of each other in log2 fold change: 0.016 for the first, 0.024 for the second.

TTF2 (UniProt Q9UNY4) and TUBB6 (UniProt K7ES63) are within 0.2 log units of each other in log2 fold change: 0.042 for the first, -0.154 for the second.

Target TTI1 (UniProt O43156) has a log2 fold change of -0.02.
